TDP1 cell CPT – DT40-hTDP1 cell growth loss with CPT; Potency, µM (series often up to 46.2 µM), for the others: at the highest dose activity change, negative = growth inhibition, most hits filed as inhibitors; AID 686979; actives 12% (n = 420,000); chicken DT40 Tdp1-/-;hTDP1 cells + 20 nM CPT, ATP luminescence, 48 h; note: % is set by controls: 0 for no effect and ±100 for the full control effect; nearly all actives have a fitted effect of over 55% in size
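Chicken DT40 Tdp1-/- cells complemented with human TDP1, 400 cells/well, exposed to compounds plus 20 nM camptothecin for at least 48 h at 37 C; viability read as ATP content by CellTiter-Glo luminescence.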
ClpP mod – qHTS Assay for Activators of ClpP | actives 1.9% (n = 340,000) | purified B. subtilis ClpP, FRET peptide cleavage, 20 min | Potency, µM (highest dose often 57.5 µM), without a hit: at the top dose activity change, negative = active; active = well fitted falling curve with a large enough effect; inconclusive = small, poorly fitted or top-dose-only effect; inactive = no such curve, though single readings can be large or run the other way; note: the source files actives as falling curves though it sought activators and does not explain the sign; nearly all actives have a fitted effect of over 65% in size
Target sequence (P80244 whole entry, looked up): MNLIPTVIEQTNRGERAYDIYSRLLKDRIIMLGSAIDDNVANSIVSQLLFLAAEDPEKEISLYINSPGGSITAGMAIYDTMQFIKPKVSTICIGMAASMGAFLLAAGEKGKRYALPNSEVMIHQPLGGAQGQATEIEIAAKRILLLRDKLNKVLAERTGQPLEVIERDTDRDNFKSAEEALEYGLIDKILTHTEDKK
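ClpP 10 microg/mL final, pH 8 Tris/KCl buffer with BSA, glycerol, Tween-20; compound pinned in; FRET-FV substrate; RT 20 min; Ex320/Em430; ΔFRET vs ADEP 5.8 microM, DMSO, no enzyme.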
TDP1 cell noCPT – qHTS for Inhibitors of human tyrosyl-DNA phosphodiesterase 1 (TDP1): qHTS in cells in absence of CPT. DT40 Tdp1-/- hTDP1 cells, no CPT, ATP luminescence, 48 h. Potency, µM (top dose mostly 46.2 µM), for the others: at the highest dose activity change, negative = growth inhibition, hits mostly inhibitors. actives 15% (n = 420,000); note: % is set by controls: 0 for no effect and ±100 for the full control effect; nearly all actives have a fitted effect of over 55% in size
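Readout: luminescence from CellTiter-Glo after 30 min in the dark at RT. Cells: DT40 Tdp1-/- with stable hTDP1, 400/well. Exposure: compounds alone, ≥48 hr, 37 °C.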
TDP1 inh – blocks human tyrosyl-DNA phosphodiesterase 1; Potency, µM (doses to about 130 µM), inactives show at the highest dose activity change, negative = inhibition, hits mostly inhibitors; recombinant TDP1, AlphaScreen DNA substrate cleavage; actives 0.28% (n = 350,000); note: % is set by controls: 0 for no effect and ±100 for the full control effect; nearly all actives have a fitted effect of over 40% in size
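Compounds were preincubated with Tdp1 (1 nM final) for 15 min at room temperature before substrate (15 nM final) started a 5 min reaction; beads (10 ug/ml final) were then added for 10 min before AlphaScreen detection.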
The depositor's hits bear a star; ? = inconclusive; / = no result given; [ ] = another dose, or the depositor's remark. This is a sample that favours compounds with a hit; in the whole collection about 17% have one here. Unless noted, calls come from the whole dose curve; as a rule, active = well fitted curve in the direction sought with a large enough effect; inconclusive = small, poorly fitted or top-dose-only effect, or another doubt; inactive = no such curve, though single readings can be large; an effect the other way counts as inactive or inconclusive. Potency is the fitted concentration of half-maximal effect.

SMILES	TDP1 cell CPT	ClpP mod	TDP1 cell noCPT	TDP1 inh
Cc1cc(NC(=O)c2cc(-c3ccncc3)nc3c(C)cccc23)no1	4.11µM*	?	2.91µM*	-8.7%
CCCCN(C)C(=O)c1ccc2c(c1)N(Cc1cccc(Cl)c1)C(=O)c1ccccc1S2=O (stereo not drawn)	8.2µM*	1.2%	14.6µM*	5.7%
Cc1ccc(N(CC(=O)NC2CCCC2)C(=O)CNC(=O)c2cccs2)c(C)c1	-23.2%	/	-18.2%	0.0%
CCN(CC)c1ccc(/C=C(/C#N)c2nc3ccccc3[nH]2)c(OC(C)C)c1	18.4µM*	0.6%	11.6µM*	5.9%
COc1cc2c(cc1NC(=S)Nc1ccccc1C)oc1ccccc12	?	-1.1%	?	11.9%
N#C/C(C(N)=O)=C1/SC=C(c2ccccc2)N1c1ccccc1	?	-1.5%	18.4µM*	3.6%
CCc1ccc(NC(=O)C2CCCN(c3nnc(C)c4c(C)n(-c5ccccc5)nc34)C2)cc1 (stereo not drawn)	?	-10.1%	9.2µM*	8.5%
Cc1cc(C(=O)N/N=C/c2ccc([N+](=O)[O-])s2)c2ccccc2n1	25.9µM*	-1.6%	14.6µM*	/
Cc1ccc(C)c(NS(=O)(=O)c2cc(C(=O)NCCSC3CCCCC3)ccc2C)c1	?	0.2%	23.1µM*	2.0%
Cc1cccc(/C=N/N2CCN(c3ccccc3)CC2)c1	4.0%	-7.4%	?	4.7%
CCc1nc2c(OCc3cccc(Cl)c3)cccn2c1N(C)C(=O)C(C)C	16.4µM*	0.9%	18.4µM*	/
Cc1cccc2nc(Cn3c(=O)n(CCC(=O)NCc4ccco4)c(=O)c4ccccc43)cc(=O)n12	-22.7%	-2.8%	?	/
Cc1cc2c(cc1C)C(c1ccsc1)CC(=O)N2 (stereo not drawn)	-9.3%	2.1%	12.9%	1.3%
Cc1cc(C)n(-c2cc(N3CCN(C(=O)c4cccc(Br)c4)CC3)ccc2[N+](=O)[O-])n1	?	-0.2%	20.6µM*	7.8%
Cc1cc(Br)c(OCc2ccc(C(=O)N/N=C3\CC4CC=CC34)cc2)c(Br)c1 (stereo not drawn)	-29.2%	1.2%	14.6µM*	2.7%
CCC(=O)N1CCc2cc(Br)cc(S(=O)(=O)CCC(=O)Nc3cccc(Cl)c3)c21	?	-1.9%	?	-5.9%
COCCC(=O)N1CCC(Oc2ccc(C(=O)N(C)Cc3cc(C)no3)cc2)CC1	-17.7%	1.2%	-0.8%	1.7%
COc1ccc(NC(=O)CSc2nccn2Cc2ccc(F)cc2)cc1	?	-2.3%	-29.3%	5.3%
O=C1c2ccccc2S(=O)(=O)c2cc(N3CCC(C(=O)N4CCCCC4)CC3)ccc21	20.6µM*	-0.7%	18.4µM*	/
Cc1cc(=O)[nH]c2nnc(SCc3cccc(C(F)(F)F)c3)n12	14.9%	-8.9%	?	5.2%
CC(C)(C)NC(=O)C[C@H]1C[C@H](C(=O)N2CCCCC2)[C@@]2(C)c3[nH]c4cc(-c5ccco5)ccc4c3CCN2C1=O	?	4.4%	25.9µM*	7.3%[56.1 µM]
O=c1c2ccccc2nc(/C=C/c2ccc(O)cc2)n1CCc1ccccc1	7.31µM*	-4.5%	8.2µM*	-5.3%
CCOc1ccccc1NC(=O)Cn1c(=O)oc2cc(Cl)ccc21	-18.0%	-0.4%	4.61µM*	/
COc1cccc(-c2cc(C(=O)Nc3cc(Cl)ccc3O)on2)c1	-21.9%	-11.7%	-26.3%	7.8%
CC(C)CCNC(=O)C(=O)Nc1ccc2c(c1)N(S(=O)(=O)c1cccs1)CCC2	5.17µM*	/	3.66µM*	/
SMILES	TDP1 cell CPT	ClpP mod	TDP1 cell noCPT	TDP1 inh
O=C(Nc1ccccc1)NC1CCCc2ccccc21 (stereo not drawn)	?	1.2%	18.4µM*	-4.3%
CCCCN1C2CCCC1CC(NC(=O)c1cccc(Cl)c1)C2 (stereo not drawn)	?	-0.5%	23.1µM*	/
CCNC(=O)c1ccc2nc(-c3ccccc3)c(-c3ccccc3)nc2c1	11.2µM*	4.0%	11.2µM*	1.6%
COc1cc2c(cc1NC(=O)C1CCCO1)oc1ccccc12 (stereo not drawn)	?	?	?	1.1%
O=C(O)CCCNc1c(C(=O)Nc2ccc(Cl)cc2)cc([N+](=O)[O-])cc1[N+](=O)[O-]	11.5%	/	-18.7%	3.0%
O=C(NCCc1ccccc1)c1ccc(Cn2c(SCc3ccccc3F)nc3cccnc32)cc1	16.4µM*	4.8%	18.4µM*	8.7%
CCCNC(=O)NNC(=O)c1ccc(F)cc1	?	-1.1%	?	-11.4%
COc1cc(-c2nc(C)cnc2C)cc2c1OCCN(C(=O)Cn1nc(-c3ccccc3)c3ccccc3c1=O)C2	-5.5%[9.04 µM]	/	2.0%	/
CN(C)S(=O)(=O)c1ccc(Cl)c(NC(=O)COC(=O)/C=C/c2ccco2)c1	3.2%	/	-14.8%	50.1µM*
CN1c2ccccc2C(C)(C)C12CC(c1ccc(S(=O)(=O)N3CCCCC3)cc1)=NO2 (stereo not drawn)	?	-1.0%	20.6µM*	-3.4%
Cc1cc(Br)cn2c(Cc3ccccc3)c(-c3ccccc3)nc12	29.1µM*	-3.4%	?	/
CC1(C)CC(=O)C(C(C2=C(O)CC(C)(C)CC2=O)c2ccc(Br)s2)C(=O)C1 (stereo not drawn)	13µM*	0.6%	7.31µM*	0.0%
CN(C)c1ccc(S(=O)(=O)N2CCCCC2)cc1NC(=O)COc1ccccc1F	?	-0.1%	?	-1.9%
COc1ccc(-c2cc(OC(=O)c3ccc(F)cc3)c3c(C)oc(C)c3c(=O)c2)cc1	/	/	/	7.6%
COc1ccc(NC(=O)c2oc3ccccc3c2CSC)cc1S(=O)(=O)N1CCOCC1	10.8%	/	-3.1%	-0.9%
Cc1ccc(-n2nc3c(=O)n(C(C)C(=O)NCc4ccc(Cl)cc4)nc(C)c3c2C)cc1 (stereo not drawn)	?	-4.2%	-22.3%	-10.8%
COc1ccc(CN2CCOc3c(cc(-c4ccc(OC)nn4)cc3OC)C2)c(O)c1	-9.2%	/	-12.3%	/
Cc1ccc(NC(=O)CSc2nc3ccccc3c(=O)n2CCCN2CCCCC2)cc1C	25.9µM*	0.1%	?	3.1%
CCOC(=O)C1=NN(C(=O)c2ccccc2)C(O)(c2ccc(C)cc2)C1 (stereo not drawn)	?	/	25.9µM*	7.8%
C/C(CC(=O)Nc1cccc(Br)c1)=N\NC(=O)c1ccc(O)cc1O	15.6%	-9.3%	3.7%	/
O=C(c1ccc(S(=O)(=O)N2CCCCC2)cc1)N(c1ccccn1)C1CCCCC1	23.1µM*	/	?	3.6%
COc1ccc(CC(=O)Nc2cccc(S(=O)(=O)N3CCCCCC3)c2)cc1OC	6.51µM*	0.4%	7.31µM*	7.0%
CN1CCN(C(=S)NC(=O)c2ccc(C(C)(C)C)cc2)CC1	?	?	?	0.6%
Cc1ccc(C)c(NC(=O)C[n+]2ccccc2)c1	23.8%	-1.7%	7.8%	/
COc1cc2c(cc1OC)-c1cc(OCCN3CCOCC3)nc(=O)n1CC2	23.1µM*	79.3%	?	2.0%
Cc1ccc(S(=O)(=O)c2c(C)cc(C)nc2Oc2cccc(C(F)(F)F)c2)cc1	?	-1.9%	?	2.0%
CCOC(=O)c1[nH]c2c(c1Cc1ccccc1C)C(=O)CC(c1cc(OC)ccc1OC)C2 (stereo not drawn)	?	-0.6%	?	-4.3%[12.3 µM]

Screening data deposited in PubChem by National Center for Advancing Translational Sciences (NCATS).
